Reference: PubChem BioAssay AID1159580 (chemical genetic matrix, 2015)
Hit rate of the full screen: of about 5,500 compounds, about 2,000 (36%) were called active. Another 18% or so got no clear call; they are omitted. No stated cut-off is given here; in the data, active means normalized growth mostly below about 0.91 (no sharp cut-off); inconclusive means no clear call, values can overlap the other calls; inactive means mostly above about 0.92. The list shows a part of the results.

Assay: chemical genetic growth profiling, strain panel (AID 1159580);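 further: tested at 20 µM; growth read once vehicle control cultures reached saturation at 30 °C; 1 = growth at the plate median or of vehicle wells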
Conditions: growth OD
[1] = S. cerevisiae deletion strains, locus YAL040C, strain CLN3, stronger effect = lower value
[2] = S. cerevisiae deletion strains, locus YER002W, strain NOP16, stronger effect = lower value
[3] = S. cerevisiae deletion strains, locus YMR307W, strain GAS1, stronger effect = lower value
[4] = S. cerevisiae deletion strains, locus YNL128W, strain TEP1, stronger effect = lower value
[5] = S. cerevisiae deletion strains, locus YNL175C, strain NOP13, stronger effect = lower value
[6] = S. cerevisiae deletion strains, locus YNL197C, strain WHI3, stronger effect = lower value
[7] = S. cerevisiae deletion strains, locus YNL224C, strain SQS1, stronger effect = lower value
[8] = S. cerevisiae deletion strains, locus YOR083W, strain WHI5 (second series), stronger effect = lower value
[9] = S. cerevisiae deletion strains, locus YPL055C, strain LGE1, stronger effect = lower value
[10] = S. cerevisiae deletion strains, locus YDR150W, strain NUM1, stronger effect = lower value
[11] = S. cerevisiae deletion strains, locus YJR075W, strain HOC1, stronger effect = lower value
[12] = S. cerevisiae deletion strains, locus YNL153C, strain GIM3, stronger effect = lower value
[13] = S. cerevisiae deletion strains, locus YPL241C, strain CIN2, stronger effect = lower value

Measured: normalized growth

NC[C@@H]1O[C@H](C23CC4CC(CC(C4)C2)C3)Cc2c1ccc(O)c2O
active: [3] 0.414 | [9] 0.599
inactive: [1] 0.954 | [2] 0.998 | S. cerevisiae deletion strains, locus YMR263W, strain SAP30, stronger effect = lower value 1 | [4] 0.995 | [5] 1.03 | [6] 1.03 | [7] 1.09 | [8] 1.01

COc1cc2c(cc1O)CC[C@@H]1[C@@H]2CC[C@]2(C)[C@@H](O)CC[C@@H]12
inactive: [1] 1.02 | S. cerevisiae deletion strains, locus YCL061C, strain MRC1 (second series), stronger effect = lower value 1 | [10] 0.964 | S. cerevisiae deletion strains, locus YDR363W, strain ESC2, stronger effect = lower value 1.02 | [2] 0.994 | S. cerevisiae deletion strains, locus YGR078C, strain PAC10, stronger effect = lower value 1 | [11] 1.03 | [12] 0.936 | [5] 1.01 | [6] 1.03 | [7] 1.03 | [8] 0.982 | [13] 0.996

CC12CCC3c4ccc(OCc5ccccc5)cc4CCC3C1C[C@@H](O)[C@@H]2O (some centres undefined)
inactive: S. cerevisiae deletion strains, locus YBR021W, strain FUR4, stronger effect = lower value 0.995
active: S. cerevisiae deletion strains, locus YBR229C, strain ROT2, stronger effect = lower value 0.0599 | S. cerevisiae deletion strains, locus YCL029C, strain bik1, stronger effect = lower value 0.0651 | S. cerevisiae deletion strains, locus YDL035C, strain GPR1, stronger effect = lower value 0.1 | S. cerevisiae deletion strains, locus YDL074C, strain BRE1, stronger effect = lower value 0.0834 | S. cerevisiae deletion strains, locus YDL101C, strain DUN1, stronger effect = lower value 0.0689 | S. cerevisiae deletion strains, locus YDL134C, strain PPH21, stronger effect = lower value 0.055 | S. cerevisiae deletion strains, locus YDL185W, strain tfp1, stronger effect = lower value 0.058 | S. cerevisiae deletion strains, locus YDL192W, strain arf1, stronger effect = lower value 0.0627 | S. cerevisiae deletion strains, locus YDR101C, strain arx1, stronger effect = lower value 0.127 | [10] 0.355 | S. cerevisiae deletion strains, locus YDR162C, strain NBP2, stronger effect = lower value 0.0538 | S. cerevisiae deletion strains, locus YDR318W, strain mcm21, stronger effect = lower value 0.076 | S. cerevisiae deletion strains, locus YDR388W, stronger effect = lower value 0.066 | S. cerevisiae deletion strains, locus YDR502C, strain sam2, stronger effect = lower value 0.0938 | S. cerevisiae deletion strains, locus YEL061C, strain CIN8, stronger effect = lower value 0.0518 | S. cerevisiae deletion strains, locus YER110C, stronger effect = lower value 0.0937 | S. cerevisiae deletion strains, locus YER155C, strain BEM2, stronger effect = lower value 0.0637 | S. cerevisiae deletion strains, locus YER167W, strain BCK2, stronger effect = lower value 0.0557 | S. cerevisiae deletion strains, locus YGL078C, strain dbp3, stronger effect = lower value 0.106 | S. cerevisiae deletion strains, locus YGL086W, strain mad1, stronger effect = lower value 0.0655 | S. cerevisiae deletion strains, locus YGL248W, strain PDE1, stronger effect = lower value 0.0599 | S. cerevisiae deletion strains, locus YGR135W, strain pre9, stronger effect = lower value 0.265 | S. cerevisiae deletion strains, locus YGR252W, strain gcn5, stronger effect = lower value 0.133 | S. cerevisiae deletion strains, locus YHR030C, strain SLT2, stronger effect = lower value 0.0559 | S. cerevisiae deletion strains, locus YHR079C, strain IRE1 (second series), stronger effect = lower value 0.0829 | S. cerevisiae deletion strains, locus YHR094C, strain hxt1, stronger effect = lower value 0.0776 | S. cerevisiae deletion strains, locus YHR129C, strain ARP1, stronger effect = lower value 0.0606 | S. cerevisiae deletion strains, locus YHR200W, strain rpn10, stronger effect = lower value 0.0742 | S. cerevisiae deletion strains, locus YIL066C, strain RNR3, stronger effect = lower value 0.0563 | S. cerevisiae deletion strains, locus YIL073C, strain SPO22, stronger effect = lower value 0.112 | S. cerevisiae deletion strains, locus YIL125W, strain kgd1, stronger effect = lower value 0.0668 | S. cerevisiae deletion strains, locus YIR030C, strain dcg1, stronger effect = lower value 0.104 | S. cerevisiae deletion strains, locus YJL095W, strain BCK1, stronger effect = lower value 0.062 | S. cerevisiae deletion strains, locus YJL134W, strain LCB3, stronger effect = lower value 0.0681 | S. cerevisiae deletion strains, locus YJL168C, strain set2, stronger effect = lower value 0.0842 | S. cerevisiae deletion strains, locus YJL187C, strain SWE1 (second series), stronger effect = lower value 0.0613 | S. cerevisiae deletion strains, locus YJR043C, strain POL32, stronger effect = lower value 0.0826 | [11] 0.0841 | S. cerevisiae deletion strains, locus YKL009W, strain mrt4, stronger effect = lower value 0.0811 | S. cerevisiae deletion strains, locus YKL068W, stronger effect = lower value 0.187 | S. cerevisiae deletion strains, locus YKL085W, strain MDH1 (second series), stronger effect = lower value 0.068 | S. cerevisiae deletion strains, locus YKL085W, strain MDH1, stronger effect = lower value 0.068 | S. cerevisiae deletion strains, locus YKL190W, strain CNB1, stronger effect = lower value 0.0552 | S. cerevisiae deletion strains, locus YKR001C, strain vps1, stronger effect = lower value 0.062 | S. cerevisiae deletion strains, locus YLR039C, strain RIC1, stronger effect = lower value 0.0869 | S. cerevisiae deletion strains, locus YLR058C, strain SHM2, stronger effect = lower value 0.0598 | S. cerevisiae deletion strains, locus YLR102C, strain apc9, stronger effect = lower value 0.0693 | S. cerevisiae deletion strains, locus YLR262C, strain YPT6, stronger effect = lower value 0.103 | S. cerevisiae deletion strains, locus YLR268W, strain sec22, stronger effect = lower value 0.0915 | S. cerevisiae deletion strains, locus YLR330W, strain CHS5, stronger effect = lower value 0.0559 | S. cerevisiae deletion strains, locus YLR342W, strain FKS1 (second series), stronger effect = lower value 0.0702 | S. cerevisiae deletion strains, locus YLR371W, strain rom2, stronger effect = lower value 0.0664 | S. cerevisiae deletion strains, locus YLR418C, strain cdc73, stronger effect = lower value 0.101 | S. cerevisiae deletion strains, locus YML016C, strain PPZ1, stronger effect = lower value 0.0511 | S. cerevisiae deletion strains, locus YML032C, strain rad52, stronger effect = lower value 0.0688 | S. cerevisiae deletion strains, locus YML124C, strain tub3, stronger effect = lower value 0.117 | S. cerevisiae deletion strains, locus YMR078C, strain ctf18, stronger effect = lower value 0.0734 | S. cerevisiae deletion strains, locus YMR223W, strain ubp8, stronger effect = lower value 0.0801 | [3] 0.114 | S. cerevisiae deletion strains, locus YNL067W, strain RPL9B, stronger effect = lower value 0.093 | [4] 0.0726 | [12] 0.0573 | S. cerevisiae deletion strains, locus YNL233W, strain BNI4, stronger effect = lower value 0.0603 | S. cerevisiae deletion strains, locus YNL250W, strain rad50, stronger effect = lower value 0.0963 | S. cerevisiae deletion strains, locus YNL271C, strain bni1, stronger effect = lower value 0.129 | S. cerevisiae deletion strains, locus YNL298W, strain CLA4, stronger effect = lower value 0.0669 | S. cerevisiae deletion strains, locus YNL307C, strain MCK1, stronger effect = lower value 0.0674 | S. cerevisiae deletion strains, locus YNR052C, strain pop2, stronger effect = lower value 0.0752 | S. cerevisiae deletion strains, locus YOL006C, strain TOP1, stronger effect = lower value 0.114 | S. cerevisiae deletion strains, locus YOL012C, strain htz1 0.149 | S. cerevisiae deletion strains, locus YOL147C, strain pex11, stronger effect = lower value 0.0612 | S. cerevisiae deletion strains, locus YOR061W, strain CKA2, stronger effect = lower value 0.0522 | S. cerevisiae deletion strains, locus YOR069W, strain VPS5, stronger effect = lower value 0.0556 | S. cerevisiae deletion strains, locus YOR136W, strain idh2, stronger effect = lower value 0.077 | S. cerevisiae deletion strains, locus YOR144C, strain elg1, stronger effect = lower value 0.0719 | S. cerevisiae deletion strains, locus YOR184W, strain ser1, stronger effect = lower value 0.0768 | S. cerevisiae deletion strains, locus YOR316C, strain cot1, stronger effect = lower value 0.0738 | [9] 0.0696 | [13] 0.0593 | S. cerevisiae deletion strains, locus YPR119W, strain clb2, stronger effect = lower value 0.0659 | S. cerevisiae deletion strains, locus YPR141C, strain kar3, stronger effect = lower value 0.106 | S. cerevisiae deletion strains, locus YPR163C, strain tif3, stronger effect = lower value 0.0746 | S. cerevisiae deletion strains, locus YPR167C, strain met16, stronger effect = lower value 0.0654 | S. cerevisiae deletion strains, strain wtn01, stronger effect = lower value 0.107 | S. cerevisiae strains, strain wild type, stronger effect = lower value 0.0526
